Compounds without any hit were thinned out: in the full panel of roughly 83,000, 20% have a hit.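 Single-dose data. Exposure time 48 hours. Values below 10 considered active.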 Values without a mark were called inactive. The source made the active and inactive calls.
Each compound was assayed on UACC-62 melanoma (assay: NCI-60 one-dose screen, 48 h (100 = growth as untreated, 0 = no growth, -100 = all killed)). Details: 10 µM unless noted.
`COc1ccc2c(c1)C(=O)c1c-2c(=O)n(CCCCCCC(=O)NO)c2ccccc12` was tested, and the growth was -55.5% (active). `CCC1=C(c2ccc(OC)cc2)C(C)(C)Oc2c1ccc(O)c2CN1CCCC1` gave a growth of 10.5%. With `CCCCCCCCCCCCCCCCCC1=NC(C)(C)CN1CCO` the growth was -77.1% (active). Work on `O=C(Nc1ccc(Cl)cc1)Nc1ccc(Nc2nncc3ccccc23)cc1` yielded a growth of 13.4%. `COc1cc(C2C=C(c3ccc(C)cc3)Nc3nc(SC)[nH]c(=O)c32)ccc1Oc1ccnc2cc(Cl)ccc12` (stereo not drawn) gave a growth of 61.5%. Work on `C=C(C[C@@](O)(C(=O)Oc1ccccc1)C(=O)C1CCCCC1)c1ccccc1` yielded a growth of 90.3%. `CCCCCCCC1(C)NC(=O)NC1=O` (stereo not drawn) showed a growth of 106%. `CCOC(=O)c1c(C)c(C(=O)OCC)n(C)c1C` showed a growth of 83.8%. `COc1ccc(-c2cncn2-c2ccc(-c3nc4cc(OC)c(OC)c(OC)c4s3)cc2)cc1N` showed a growth of 53.7%. `CCc1[nH]nc(-c2ccc(OC)cc2)c1-c1ccccc1OCCN(CC)CC` showed a growth of 106%. For `COc1ncc(-c2ccc3nccc(C#CCN4CCN(S(C)(=O)=O)CC4)c3c2)cc1NS(=O)(=O)c1ccc(F)cc1F`, the growth was -54.9% (active). With `COc1ccc2c(c1)C(=O)c1c-2c(OCCCN(C)C)nc2cc(Br)ccc12` the growth was 86.4%. `N#Cc1c(N)[nH]c(S)c1C#N` showed a growth of 94.9%. Compound `CC(O)c1nc2c(c(=O)n(C)c(=O)n2C)n1C` (stereo not drawn) has a growth of 102%. With `Cc1ccc(NC(=O)Nc2ccc(-c3cccnc3)cc2N2CCC(CO)CC2)cc1` the growth was 4.73% (active). In the case of `COc1ccc(CCN2CCCN3C2=Nc2ccccc2S3(=O)=O)cc1`, the growth is reported as 23.5%. `Cc1nnc(Nc2ccc(NC(=O)Nc3ccc(Cl)cc3)cc2)c2ccccc12` was tested, and the growth was -34.4% (active). In the case of `CCCCCCCCCCSc1ncnc2nc[nH]c12`, the growth is reported as 69.9%. `C=C(C[C@](O)(C(=O)/C=C/c1ccc(Cl)cc1)C(=O)OC)c1ccccc1` showed a growth of 53.8%. Work on `O=C(/C=C/c1ccccc1Cl)c1ccc(O)cc1` yielded a growth of 73.4%. With `CC(=O)NC1(C(=O)O)CCCC1` the growth was 110%. `CCOC(=O)c1cc(-c2cccnc2)nc2c(Cl)cc(Cl)cc12` showed a growth of 95.6%. With `CN1C(=O)/C(=C/c2nc(-c3cccc(F)c3)n3ccccc23)c2ccccc21` the growth was 71.3%. `O=C1C(=O)c2ccc(Br)cc2-c2cc(Br)ccc21` showed a growth of 92.4%. `CCN1CCN(c2cc(-c3cn[nH]c3-c3cc(C)cc(OC)c3)nc(-c3cccnc3)n2)CC1` was tested, and the growth was 102%. For `ClC1=C(Cl)C(Cl)=C(Cl)C1=C/C=C/c1ccccc1`, the growth was -83.6% (active). In the case of `O=C(CN1CCCCC1)Sc1nnc2sc3ccccc3n12`, the growth is reported as 107%. For `CN1CCN(Cc2ccc(NC(=O)c3[nH]ncc3Nc3ccnc4ccnn34)cc2)CC1`, the growth was 67.7%. `CC1=CC(=O)C(C(C)=Nc2ccccc2Cl)C(=O)O1` (stereo not drawn) was tested, and the growth was 98%. `CSc1ncc2ncn(C3OC(CO)C(O)C3O)c2n1` (stereo not drawn) showed a growth of 103%. `COc1ccc2nc3cc(Cl)ccc3c(Nc3cc(C(C)C)c(O)cc3C)c2c1` gave a growth of 65.8%. `c1cnc2ccc3ncccc3c2c1` gave a growth of 99.2%. With `O=C(Nc1ccc(Cl)cc1)Nc1ccc(Oc2nncc3ccccc23)cc1` the growth was -14.3% (active). For `CCCCCCCC/C=C/CCCCCCCC1=NC(C)(C)CN1CCO`, the growth was -64.4% (active). In the case of `CN(CC(=O)N(Cc1ccc(C2CCCCC2)cc1)c1ccc(C(=O)O)cc1)S(=O)(=O)c1c(F)c(F)c(F)c(F)c1F`, the growth is reported as -7.33% (active).

These compounds were tested on LOX IMVI melanoma in the same assay as above. Details: 10 µM unless noted.
With `COc1ccc2c(c1)C(=O)c1c-2c(=O)n(CCCCCCC(=O)NO)c2ccccc12` the growth was -82% (active). For `CCC(C)(C)C(=O)O[C@H]1C[C@@H](C)C=C2C=C[C@H](C)[C@H](CC[C@@H]3C[C@@H](O)CC(=O)O3)[C@H]21`, the growth was -16.2% (active). With `CCC1=C(c2ccc(OC)cc2)C(C)(C)Oc2c1ccc(O)c2CN1CCCC1` the growth was -59.7% (active). For `CCCCCCCCCCCCCCCCCC1=NC(C)(C)CN1CCO`, the growth was -67% (active). `O=C(Nc1ccc(Cl)cc1)Nc1ccc(Nc2nncc3ccccc23)cc1` showed a growth of 33.6%. With `COc1cc(C2C=C(c3ccc(C)cc3)Nc3nc(SC)[nH]c(=O)c32)ccc1Oc1ccnc2cc(Cl)ccc12` (stereo not drawn) the growth was 79.9%. For `C=C(C[C@@](O)(C(=O)Oc1ccccc1)C(=O)C1CCCCC1)c1ccccc1`, the growth was 101%. `CCCCCCCC1(C)NC(=O)NC1=O` (stereo not drawn) was tested, and the growth was 103%. Compound `CCOC(=O)c1c(C)c(C(=O)OCC)n(C)c1C` has a growth of 103%. `COc1ccc(-c2cncn2-c2ccc(-c3nc4cc(OC)c(OC)c(OC)c4s3)cc2)cc1N` gave a growth of 62.4%. `CCc1[nH]nc(-c2ccc(OC)cc2)c1-c1ccccc1OCCN(CC)CC` gave a growth of 80.2%. For `COc1ncc(-c2ccc3nccc(C#CCN4CCN(S(C)(=O)=O)CC4)c3c2)cc1NS(=O)(=O)c1ccc(F)cc1F`, the growth was -11.4% (active). `COc1ccc2c(c1)C(=O)c1c-2c(OCCCN(C)C)nc2cc(Br)ccc12` gave a growth of 20.7%. In the case of `N#Cc1c(N)[nH]c(S)c1C#N`, the growth is reported as 102%. `CC(O)c1nc2c(c(=O)n(C)c(=O)n2C)n1C` (stereo not drawn) showed a growth of 104%. With `Cc1ccc(NC(=O)Nc2ccc(-c3cccnc3)cc2N2CCC(CO)CC2)cc1` the growth was 33.3%. With `CCCCCCCCCCCCCCCCN=C(CC(=O)O)C(=O)O` the growth was 90.5%. In the case of `COc1ccc(CCN2CCCN3C2=Nc2ccccc2S3(=O)=O)cc1`, the growth is reported as 27.7%. For `Cc1nnc(Nc2ccc(NC(=O)Nc3ccc(Cl)cc3)cc2)c2ccccc12`, the growth was -27.3% (active). With `CCCCCCCCCCSc1ncnc2nc[nH]c12` the growth was 56.3%. `C=C(C[C@](O)(C(=O)/C=C/c1ccc(Cl)cc1)C(=O)OC)c1ccccc1` was tested, and the growth was -72.4% (active). In the case of `O=C(/C=C/c1ccccc1Cl)c1ccc(O)cc1`, the growth is reported as 36.2%. Work on `CC(=O)NC1(C(=O)O)CCCC1` yielded a growth of 106%. With `CCOC(=O)c1cc(-c2cccnc2)nc2c(Cl)cc(Cl)cc12` the growth was 98.2%. In the case of `CN1C(=O)/C(=C/c2nc(-c3cccc(F)c3)n3ccccc23)c2ccccc21`, the growth is reported as 48.8%. `O=C1C(=O)c2ccc(Br)cc2-c2cc(Br)ccc21` was tested, and the growth was -24.6% (active). `CCN1CCN(c2cc(-c3cn[nH]c3-c3cc(C)cc(OC)c3)nc(-c3cccnc3)n2)CC1` was tested, and the growth was 56.7%. With `ClC1=C(Cl)C(Cl)=C(Cl)C1=C/C=C/c1ccccc1` the growth was -91.6% (active). In the case of `O=C(CN1CCCCC1)Sc1nnc2sc3ccccc3n12`, the growth is reported as 103%. `CN1CCN(Cc2ccc(NC(=O)c3[nH]ncc3Nc3ccnc4ccnn34)cc2)CC1` was tested, and the growth was 24.1%. `CC1=CC(=O)C(C(C)=Nc2ccccc2Cl)C(=O)O1` (stereo not drawn) gave a growth of 83.6%. Work on `CSc1ncc2ncn(C3OC(CO)C(O)C3O)c2n1` (stereo not drawn) yielded a growth of 108%. Compound `COc1ccc2nc3cc(Cl)ccc3c(Nc3cc(C(C)C)c(O)cc3C)c2c1` has a growth of 26.8%. `c1cnc2ccc3ncccc3c2c1` showed a growth of 97.9%. With `O=C(Nc1ccc(Cl)cc1)Nc1ccc(Oc2nncc3ccccc23)cc1` the growth was -77.3% (active). In the case of `CCCCCCCC/C=C/CCCCCCCC1=NC(C)(C)CN1CCO`, the growth is reported as -74.6% (active). `CN(CC(=O)N(Cc1ccc(C2CCCCC2)cc1)c1ccc(C(=O)O)cc1)S(=O)(=O)c1c(F)c(F)c(F)c(F)c1F` was tested, and the growth was -64.1% (active). Compound `CCN(CC)CCCNCCCNc1cc(OC)cc2cccnc12` has a growth of 80.3%.

Reference: PubChem BioAssay (NCI)
